Drawing on PubChem BioAssay AID2781 (National Center for Advancing Translational Sciences (NCATS), 2010), this text covers outcome for 20 compounds.

SMILES strings stand for the structures. Activity calls are given as the source filed them.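 How the source made its calls: active means compound whose NMR saturation transfer difference test with menin is positive, showing direct binding to the protein; inactive means the rest.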

Sequence of Menin (Homo sapiens) (O00255 whole entry, looked up): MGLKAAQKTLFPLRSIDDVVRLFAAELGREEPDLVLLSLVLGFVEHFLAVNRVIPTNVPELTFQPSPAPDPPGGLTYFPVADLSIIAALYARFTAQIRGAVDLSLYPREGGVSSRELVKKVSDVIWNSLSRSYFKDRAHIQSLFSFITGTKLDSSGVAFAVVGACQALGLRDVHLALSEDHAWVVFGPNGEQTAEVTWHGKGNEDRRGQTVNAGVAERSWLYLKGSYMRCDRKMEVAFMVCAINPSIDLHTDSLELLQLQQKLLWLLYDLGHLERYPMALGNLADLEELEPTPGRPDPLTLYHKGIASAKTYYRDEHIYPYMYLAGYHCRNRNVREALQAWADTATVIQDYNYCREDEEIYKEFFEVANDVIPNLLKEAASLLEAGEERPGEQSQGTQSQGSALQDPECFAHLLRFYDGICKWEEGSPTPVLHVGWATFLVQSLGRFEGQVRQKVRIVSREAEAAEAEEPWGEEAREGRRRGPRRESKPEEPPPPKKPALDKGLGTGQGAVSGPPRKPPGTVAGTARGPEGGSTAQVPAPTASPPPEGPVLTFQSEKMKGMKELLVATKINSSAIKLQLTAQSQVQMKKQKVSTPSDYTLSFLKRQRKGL

For this experiment, the target named is Menin (Homo sapiens) (UniProt O00255). Briefly: Confirmation of Inhibitors Targeting the Menin-MLL Interaction in MLL Related Leukemias: NMR spectroscopy to verify direct binding of compounds to menin. The following applies: purified menin, NMR STD binding, 100 uM. The essentials:
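Saturation transfer difference NMR at 600 MHz with 2.5 uM menin and 100 uM compound in 50 mM phosphate, 50 mM NaCl, 1 mM DTT, pH 7.5; repeated with 25 uM wild-type MLL peptide added.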
With `CS(=O)(=O)c1ccc2nc(NC(=O)Nc3cccc(Cl)c3)sc2c1`, the outcome was “inactive; negative”. The result for `O=C(C[N+]12CC[N+](CC(=O)c3ccc(F)cc3)(CC1)CC2)c1ccc(F)cc1` reads “active; positive”. With `CCNC(=S)N1CCN(c2nc(CC)nc3sc4c(c23)CCCC4)CC1` the entry was “inactive; negative”.

In the case of `CCc1ccc2c(c1)C(NC(C)=O)C(=O)N2CCN1CCOCC1` (stereo not given), the outcome is “inactive; negative”. In the case of `O=C(O)c1ccccc1NS(=O)(=O)c1cccc(-n2sc3ccccc3c2=O)c1`, the outcome was “inactive; negative”. With `NC(=NCCCCCCN=C(N)/N=C(\N)Nc1ccc(Cl)cc1)/N=C(\N)Nc1ccc(Cl)cc1` the entry was “inactive; negative”.

Regarding `Cc1cc(N/N=C/c2ccc(O)cc2)c2cccc(C)c2n1`, the outcome was “inactive; negative”.

Turning to `CC(=O)NC1C(=O)N(CCN2CCOCC2)c2ccc(Cl)cc21` (stereo not given), the outcome was “inactive; negative”.

As for `COC(=O)c1ccccc1NC1=C/C(=N\S(=O)(=O)c2ccc(C(=O)O)cc2)c2ccccc2C1=O`, the outcome was “inactive; negative”. With `N#Cc1ccc(OCC(O)CN2CCN(C(c3ccccc3)c3ccccc3)CC2)cc1` (stereo not given) the entry was “active; positive”; with `NS(=O)(=O)c1ccc(NC(=O)c2ccc(-c3ccccc3)cc2)cc1`, “inactive; negative”. The result for `CCOC(=O)c1cnc2ccc(OC)cc2c1Nc1ccc(N2CCN(C)CC2)cc1` reads “inactive; negative”. The result for `CC(C)Sc1nc(N2CCOCC2)c2c3c(sc2n1)COC(C)(C)C3` reads “inactive; negative”; that for `CCC(=O)Nc1ccc(-c2cc(-c3ccccc3)nc(-c3ccc(NC(=O)CC)cc3)n2)cc1`, “inactive; negative”; that for `CCOc1cc(CNCCc2ccc(S(N)(=O)=O)cc2)ccc1OCc1ccccc1`, “active; positive”. For `CCOc1ccc2c(c1)C(NC(C)=O)C(=O)N2CCN1CCOCC1` (stereo not given), the outcome was “inactive; negative”. The result for `O=C(Nc1cc(Br)ccc1O)c1cc(-c2ccco2)on1` reads “inactive; negative”; that for `Cc1nc(N2CCN(C)CC2)c2c3c(sc2n1)CCCC3`, “inactive; negative”. The result for `CC(c1ccccc1)c1nnc(NC(=O)Nc2ccccc2F)s1` (stereo not given) reads “inactive; negative”; that for `CCCC(c1nnnn1Cc1ccco1)N1CCN(C2CCCC2)CC1` (stereo not given), “active; positive”.
